Source: PubChem BioAssay AID1488 (Vanderbilt High Throughput Screening Facility, 2009)
Out of some 1,700 compounds screened, about 310 (18%) were called active. About 25% were inconclusive and are not listed.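 Rule for the calls: active = fluorescence change differs from the solvent-only DMSO control mean at a set confidence level in both duplicate runs; inconclusive = differs from solvent-only control mean in just one of two runs; inactive = the rest.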 Only a selection was taken, and actives are over-represented in it overall.

These molecules were tested against Muscarinic acetylcholine receptor M1 (Rattus norvegicus) (UniProt P08482) (assay: rat M1 muscarinic receptor agonists, confirmation, CHO-M1 cells, Fluo-4 calcium, duplicate retest (AID 1488;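 note: an EC20 dose of acetylcholine follows compound addition during the same imaging run; raw fluorescence intensity difference in instrument units with no normalization to controls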)). Details: Fluo-4 calcium fluorescence, agonist mode, at 10 µM, actives lie on both sides.
Muscarinic acetylcholine receptor M1 (Rattus norvegicus), sequence (P08482 whole entry, looked up): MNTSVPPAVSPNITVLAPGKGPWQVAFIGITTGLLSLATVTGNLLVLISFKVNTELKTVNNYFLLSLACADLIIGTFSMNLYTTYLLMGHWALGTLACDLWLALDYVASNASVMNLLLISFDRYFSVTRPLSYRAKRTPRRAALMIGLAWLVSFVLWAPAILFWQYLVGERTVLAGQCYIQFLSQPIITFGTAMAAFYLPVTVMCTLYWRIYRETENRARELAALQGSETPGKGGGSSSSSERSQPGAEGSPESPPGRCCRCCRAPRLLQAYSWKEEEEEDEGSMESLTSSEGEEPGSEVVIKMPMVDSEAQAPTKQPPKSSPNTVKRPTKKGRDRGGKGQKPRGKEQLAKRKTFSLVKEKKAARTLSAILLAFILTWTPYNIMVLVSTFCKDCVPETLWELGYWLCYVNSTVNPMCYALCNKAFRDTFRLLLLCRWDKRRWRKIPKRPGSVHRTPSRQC

SMILES | fluorescence change (max-min)
Cn1c(C(=O)NCCc2ccsc2)cc2c(=O)n(C)c3ccccc3c21 | -12.8 (inactive)
O=C(CSc1nc2ccccc2o1)N1CCN(c2ccc(Cl)cc2)CC1 | -34.5 (active)
COc1ccc(C(C(O)C(=O)c2c[nH]c3ccccc23)N2CCN(c3ccccc3)CC2)cc1 (stereo not given) | -11.7 (inactive)
CC(NC(=O)CSc1nc2c(cc1C#N)CN(C)CC2)c1ccccc1 (stereo not given) | 41.3 (inactive)
O=C1c2ccccc2-c2ncnc3c(N4CCOCC4)cc(N4CCOCC4)c1c23 | -15.7 (inactive)
COc1ccc2nc(N3CCCC(O)C3)c(C#N)cc2c1 (stereo not given) | 206 (active)
CCOc1nc(-c2ccc(OC)cc2)ccc1-c1noc(-c2cc(OC)c(OC)c(OC)c2)n1 | -5.3 (inactive)
N#CC1=C(N)Oc2c(sc3ccccc23)C1c1ccco1 (stereo not given) | 140 (active)
CC1CCCC(C)N1C(=O)CN1CCN(c2nc(-c3ccc(F)cc3)cs2)CC1 (stereo not given) | -5.14 (inactive)
CC(=O)OC(C)C[N+](C)(C)C (stereo not given) | 529 (active)
CC(C)(C)c1cc(CN2CCN(CCC#N)CC2)cc(C(C)(C)C)c1O | 23.3 (inactive)
COC(=O)c1ccc(CSc2nc3ccccc3c(=O)n2-c2cccc(OC)c2)o1 | -9.69 (inactive)
c1ccc2c(c1)OCC(CNc1ncnc3nc[nH]c13)O2 (stereo not given) | 512 (active)
CC(C[N+](C)(C)C)OC(N)=O (stereo not given) | 389 (active)
Cc1ccc(C(=O)COc2cccc(NC(=O)c3ccco3)c2)cc1 | 131 (active)
COc1cccc2c(C)c(C(=O)O)[nH]c12 | 4.27 (inactive)
O=C(Cn1cc(C(=O)c2cccs2)c2ccccc21)NCc1cccs1 | -4.9 (inactive)
COc1ccccc1Cc1nc(-c2ccc(C)cc2)no1 | -14 (inactive)
Fc1ccc2[nH]c3c(N4CCSCC4)ncnc3c2c1 | 6.07 (inactive)
COc1ccc(CCNC(=O)c2ccco2)cc1 | -16.3 (inactive)
CCOc1ccc2nc(N3CCCN(C(=O)Nc4ccccc4C)CC3)c(C#N)cc2c1 | 282 (active)
CCOc1ccc(NC(=O)N2CC=C(n3c(=O)[nH]c4ccccc43)CC2)cc1 | -24 (inactive)

SMILES | fluorescence change (max-min)
Cc1ccc2oc(=O)c3cnn(CC(=O)N4CCN(c5ccccn5)CC4)c3c2c1 | -16.8 (inactive)
O=C(CSc1nnc(-c2ccco2)n1Cc1ccccc1)NC(=O)NCc1ccco1 | -3.05 (inactive)
O=C(Nc1nc(-c2ccc3c(c2)OCO3)cs1)c1ccncc1 | -8.33 (inactive)
CCOc1ccc2[nH]c(=O)c(CN(Cc3nnnn3Cc3ccccc3)CC3CCCO3)cc2c1 (stereo not given) | 19.2 (inactive)
COc1ccccc1N1CCN(C(=O)c2c(-c3c(Cl)cccc3Cl)noc2C)CC1 | -19.2 (inactive)
O=C(c1ccccc1)c1ccc(OC(=O)N2CCCC2)cc1 | -8.75 (inactive)
O=C(NCCC1=CCCCC1)C1CCN(Cc2cnn(-c3ccccc3)c2-n2cccc2)CC1 | -25.7 (active)
CCOc1cc(N2CCOCC2)c(OCC)cc1NC(=O)COc1cccc2cccnc12 | -14.8 (inactive)
Cc1cccn2c(=O)c3cc(C#N)c(=NC(=O)c4cccnc4)n(CC4CCCO4)c3nc12 (stereo not given) | 310 (active)
O=C(CC1Nc2ccccc2NC1=O)Nc1ccccc1 (stereo not given) | -7.08 (inactive)
O=C(COC(=O)CCc1c[nH]c(=O)[nH]1)Nc1ccccc1Cl | 13.2 (inactive)
COc1ncnc2c1N=C1CC(C)(C)CC(N)=C1S2 | 175 (active)
CCc1nc(Nc2ccc3nccnc3c2)c2oc3ccccc3c2n1 | -1.32 (inactive)
O=C(Nc1ccccc1N1CCN(C(=O)c2ccccc2)CC1)c1ccc2c(c1)OCO2 | -2.28 (inactive)
Cc1ccc(S(=O)(=O)Nc2ccc3ncccc3c2)cc1 | 17.4 (inactive)
CCN(CC)c1ccc2oc(=O)c(C)nc2c1 | 165 (active)
CC(=O)Nc1ccc(NC(=O)CN2CCCC(C)C2)c(Cl)c1 (stereo not given) | -10.1 (inactive)
Cc1nn2c(c1-c1ccccc1)N=C(c1ccco1)CC2c1ccccc1 (stereo not given) | 21.8 (inactive)
COc1ccccc1NC1=NC(c2ccc(Cl)cc2)N=C(N)N1 (stereo not given) | -28.2 (active)
Cc1nc(CNS(=O)(=O)c2ccc(Oc3ccccc3)cc2)cs1 | -2.69 (inactive)
CC(C)OCCCNc1ncnc2c1[nH]c1ccc(F)cc12 | 51.6 (active)
CCOc1cc(-c2nc3cc(C)ccn3c2NCC2CCCO2)ccc1O (stereo not given) | -30.6 (active)

SMILES | fluorescence change (max-min)
CCOC(=O)c1cc2n(c1N)-c1ccccc1C2=O | 1700 (active)
COc1cccc(-n2cc3c(c2-c2ccccc2)c(=O)n(C)c(=O)n3C)c1 | -22.4 (inactive)
O=C(NCc1ccccn1)c1ccc2nc(-c3ccco3)c(-c3ccco3)nc2c1 | 28.5 (inactive)
Cc1cc(NC(=O)COc2ccc(Cl)cc2Cl)n(CCC#N)n1 | -3.95 (inactive)
CCOC(=O)C1CCCN(Cc2nc(N)nc(Nc3ccc(C)cc3)n2)C1 (stereo not given) | 127 (active)
O=C(NCCc1ccc2c(c1)OCCO2)c1cc2ccccc2o1 | 25 (inactive)
Cn1c(=O)c2c(nc(SCC(=O)Nc3ccccc3N3CCCCC3)n2C)n(C)c1=O | -20.5 (inactive)
c1cnn(-c2cc(N3CCOCC3)ncn2)c1 | -19 (inactive)
O=C(Nc1cccc(NC(=O)N2CCN(c3ccccc3)CC2)c1)N1CCN(c2ccccc2)CC1 | 1.01 (inactive)
CCN(CC)c1ccc2cc(C(=O)O)c(=O)oc2c1 | 153 (active)
CCCN1CC=C2C(C#N)=C(N)C(C#N)(C#N)C(c3cc(OC)ccc3OC)C2C1 (stereo not given) | 85.5 (active)
c1n[nH]c(NCc2ccc3c(c2)OCO3)n1 | -9.45 (inactive)
O=C(CSc1nnc(Cn2cnc3ccccc32)o1)c1ccccc1 | -8.96 (inactive)
O=C(O)c1ccc(COCC(F)(F)F)cc1 | -6.5 (inactive)
FC(F)(F)COc1nc(N2CCCCC2)nc(N2CCNCC2)n1 | -8.96 (inactive)
COCCNC(=O)C(c1ccc(C)o1)N(Cc1cccs1)C(=O)c1snc(C(N)=O)c1N (stereo not given) | -1.36 (inactive)
CCOC(=O)CSc1nc2c(sc(=S)n2CCc2ccccc2)c(=O)n1Cc1ccco1 | -34.1 (active)
Cc1cc2cc(CN(Cc3cccs3)Cc3nnnn3CC3CCCO3)c(=O)[nH]c2cc1C (stereo not given) | 7.46 (inactive)
CN1C(=O)c2ccc(NC(=O)c3c(F)c(F)c(F)c(F)c3F)cc2C1=O | 1.53 (inactive)
C(=N\n1cnnc1)/c1cccnc1 | -17.4 (inactive)
CCN=C1SC(CC(=O)Nc2ccc(C)cc2)C(=O)N1CC (stereo not given) | -26.1 (active)
